Measurements: PubChem BioAssay AID1159580 (chemical genetic matrix, 2015)
The whole screen tested about 5,500 compounds, of which about 2,000 (36%) were called active. Inconclusive results (about 18%) are left out. No stated cut-off is given here; in the data, active means normalized growth mostly below about 0.91 (no sharp cut-off); inconclusive means no clear call, values can overlap the other calls; inactive means mostly above about 0.92. Some of the results follow.

Assay: chemical genetic growth profiling, strain panel (AID 1159580);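 further: tested at 20 µM; growth read once vehicle control cultures reached saturation at 30 °C; 1 = growth at the plate median or of vehicle wells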
Conditions: growth OD

Measured: normalized growth

COC(=O)C[C@H]1C(C)(C)[C@@H](O)[C@@H]2CC3=C4CC(O)O[C@@H](c5ccoc5)[C@]4(C)CCC3[C@@]1(C)C2=O (some centres not stated)
inactive: S. cerevisiae deletion strains, locus YJL187C, strain SWE1, stronger effect = lower value 1.03 | S. cerevisiae deletion strains, locus YJR066W, strain TOR1, stronger effect = lower value 0.962 | S. cerevisiae deletion strains, locus YJR075W, strain HOC1, stronger effect = lower value 0.99 | S. cerevisiae deletion strains, locus YKL009W, strain mrt4, stronger effect = lower value 0.985 | S. cerevisiae deletion strains, locus YKL068W, stronger effect = lower value 0.98 | S. cerevisiae deletion strains, locus YKL085W, strain MDH1 (second series), stronger effect = lower value 0.99 | S. cerevisiae deletion strains, locus YKL085W, strain MDH1, stronger effect = lower value 0.99 | S. cerevisiae deletion strains, locus YKL160W, strain elf1, stronger effect = lower value 0.998 | S. cerevisiae deletion strains, locus YKL190W, strain CNB1, stronger effect = lower value 1 | S. cerevisiae deletion strains, locus YKR001C, strain vps1, stronger effect = lower value 0.98 | S. cerevisiae deletion strains, locus YKR026C, strain gcn3, stronger effect = lower value 1.02 | S. cerevisiae deletion strains, locus YKR091W, strain srl3, stronger effect = lower value 1.01 | S. cerevisiae deletion strains, locus YLL001W, strain dnm1, stronger effect = lower value 0.994 | S. cerevisiae deletion strains, locus YLL026W, stronger effect = lower value 1.02 | S. cerevisiae deletion strains, locus YLL041C, strain sdh2, stronger effect = lower value 1.02 | S. cerevisiae deletion strains, locus YLR027C, strain aat2, stronger effect = lower value 1.04 | S. cerevisiae deletion strains, locus YLR039C, strain RIC1, stronger effect = lower value 0.981 | S. cerevisiae deletion strains, locus YLR058C, strain SHM2, stronger effect = lower value 1 | S. cerevisiae deletion strains, locus YLR102C, strain apc9, stronger effect = lower value 0.99 | S. cerevisiae deletion strains, locus YLR113W, strain HOG1, stronger effect = lower value 0.971 | S. cerevisiae deletion strains, locus YLR221C, strain rsa3, stronger effect = lower value 1.06 | S. cerevisiae deletion strains, locus YLR258W, strain gsy2, stronger effect = lower value 0.99 | S. cerevisiae deletion strains, locus YLR262C, strain YPT6 (second series), stronger effect = lower value 1.01 | S. cerevisiae deletion strains, locus YLR268W, strain sec22, stronger effect = lower value 1.02 | S. cerevisiae deletion strains, locus YLR320W, strain mms22, stronger effect = lower value 1.06 | S. cerevisiae deletion strains, locus YLR342W, strain FKS1, stronger effect = lower value 1.02 | S. cerevisiae deletion strains, locus YLR357W, strain rsc2, stronger effect = lower value 1.04 | S. cerevisiae deletion strains, locus YLR370C, strain arc18, stronger effect = lower value 1 | S. cerevisiae deletion strains, locus YLR371W, strain rom2, stronger effect = lower value 0.96 | S. cerevisiae deletion strains, locus YLR384C, strain iki3, stronger effect = lower value 0.999 | S. cerevisiae deletion strains, locus YLR418C, strain cdc73, stronger effect = lower value 0.946 | S. cerevisiae deletion strains, locus YML016C, strain PPZ1, stronger effect = lower value 1.01 | S. cerevisiae deletion strains, locus YML032C, strain rad52, stronger effect = lower value 0.983 | S. cerevisiae deletion strains, locus YML120C, strain ndi1, stronger effect = lower value 0.995 | S. cerevisiae deletion strains, locus YML124C, strain tub3, stronger effect = lower value 0.981 | S. cerevisiae deletion strains, locus YMR058W, strain fet3, stronger effect = lower value 1.04 | S. cerevisiae deletion strains, locus YMR078C, strain ctf18, stronger effect = lower value 0.957 | S. cerevisiae deletion strains, locus YMR125W, strain sto1, stronger effect = lower value 1.02 | S. cerevisiae deletion strains, locus YMR129W, stronger effect = lower value 1.02 | S. cerevisiae deletion strains, locus YMR205C, strain PFK2, stronger effect = lower value 1.03 | S. cerevisiae deletion strains, locus YMR223W, strain ubp8, stronger effect = lower value 0.988 | S. cerevisiae deletion strains, locus YMR231W, strain pep5, stronger effect = lower value 1.02 | S. cerevisiae deletion strains, locus YMR263W, strain SAP30, stronger effect = lower value 0.983 | S. cerevisiae deletion strains, locus YMR307W, strain GAS1, stronger effect = lower value 1.09 | S. cerevisiae deletion strains, locus YNL067W, strain RPL9B, stronger effect = lower value 0.967 | S. cerevisiae deletion strains, locus YNL071W, strain lat1, stronger effect = lower value 1 | S. cerevisiae deletion strains, locus YNL153C, strain GIM3, stronger effect = lower value 0.978 | S. cerevisiae deletion strains, locus YNL183C, strain NPR1, stronger effect = lower value 0.987 | S. cerevisiae deletion strains, locus YNL209W, strain ssb2, stronger effect = lower value 1 | S. cerevisiae deletion strains, locus YNL233W, strain BNI4, stronger effect = lower value 1.02 | S. cerevisiae deletion strains, locus YNL248C, strain rpa49, stronger effect = lower value 1.05 | S. cerevisiae deletion strains, locus YNL250W, strain rad50, stronger effect = lower value 0.944 | S. cerevisiae deletion strains, locus YNL271C, strain bni1, stronger effect = lower value 0.981 | S. cerevisiae deletion strains, locus YNL298W, strain CLA4, stronger effect = lower value 0.981 | S. cerevisiae deletion strains, locus YNL307C, strain MCK1, stronger effect = lower value 0.994 | S. cerevisiae deletion strains, locus YNL322C, strain KRE1 (second series), stronger effect = lower value 1.04 | S. cerevisiae deletion strains, locus YNR049C, strain mso1, stronger effect = lower value 1.01 | S. cerevisiae deletion strains, locus YNR052C, strain pop2, stronger effect = lower value 0.975 | S. cerevisiae deletion strains, locus YOL006C, strain TOP1, stronger effect = lower value 1.12 | S. cerevisiae deletion strains, locus YOL012C, strain htz1 0.701 | S. cerevisiae deletion strains, locus YOL147C, strain pex11, stronger effect = lower value 0.985 | S. cerevisiae deletion strains, locus YOR001W, strain rrp6, stronger effect = lower value 1.06 | S. cerevisiae deletion strains, locus YOR061W, strain CKA2, stronger effect = lower value 1 | S. cerevisiae deletion strains, locus YOR069W, strain VPS5, stronger effect = lower value 1.01 | S. cerevisiae deletion strains, locus YOR070C, strain gyp1, stronger effect = lower value 1.02 | S. cerevisiae deletion strains, locus YOR080W, strain dia2, stronger effect = lower value 1.03 | S. cerevisiae deletion strains, locus YOR083W, strain WHI5, stronger effect = lower value 0.988 | S. cerevisiae deletion strains, locus YOR106W, strain vam3, stronger effect = lower value 0.954 | S. cerevisiae deletion strains, locus YOR136W, strain idh2, stronger effect = lower value 0.999 | S. cerevisiae deletion strains, locus YOR144C, strain elg1, stronger effect = lower value 0.99 | S. cerevisiae deletion strains, locus YOR184W, strain ser1, stronger effect = lower value 1.03 | S. cerevisiae deletion strains, locus YOR231W, strain MKK1, stronger effect = lower value 0.983 | S. cerevisiae deletion strains, locus YOR265W, strain rbl2, stronger effect = lower value 1 | S. cerevisiae deletion strains, locus YOR270C, strain vph1, stronger effect = lower value 1.05 | S. cerevisiae deletion strains, locus YOR290C, strain snf2, stronger effect = lower value 0.953 | S. cerevisiae deletion strains, locus YOR316C, strain cot1, stronger effect = lower value 0.985 | S. cerevisiae deletion strains, locus YPL051W, strain arl3, stronger effect = lower value 1.04 | S. cerevisiae deletion strains, locus YPL078C, strain atp4, stronger effect = lower value 0.976 | S. cerevisiae deletion strains, locus YPL106C, strain sse1, stronger effect = lower value 1.04 | S. cerevisiae deletion strains, locus YPL240C, strain hsp82, stronger effect = lower value 1.01 | S. cerevisiae deletion strains, locus YPL256C, strain CLN2, stronger effect = lower value 1.01 | S. cerevisiae deletion strains, locus YPR119W, strain clb2, stronger effect = lower value 0.977 | S. cerevisiae deletion strains, locus YPR141C, strain kar3, stronger effect = lower value 0.977 | S. cerevisiae deletion strains, locus YPR163C, strain tif3, stronger effect = lower value 0.989 | S. cerevisiae deletion strains, locus YPR167C, strain met16, stronger effect = lower value 0.971 | S. cerevisiae deletion strains, strain wtn01, stronger effect = lower value 1 | S. cerevisiae strains, strain wild type, stronger effect = lower value 1.03
